Laboratory results taken from PubChem BioAssay AID1159580 (chemical genetic matrix, 2015).
The campaign covered roughly 5,500 compounds. About 2,000 (36%) were called active. Inconclusive results (about 18%) are left out. Rule as the data show it: active = normalized growth mostly below about 0.91 (no sharp cut-off); inconclusive = no clear call, values can overlap the other calls; inactive = mostly above about 0.92. Some of the results follow.

Test: chemical genetic growth profiling, strain panel (AID 1159580);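 also: tested at 20 µM; growth read once vehicle control cultures reached saturation at 30 °C; 1 = growth at the plate median or of vehicle wells; lower values mean less growth of the strain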
Conditions: growth OD

Measured: normalized growth

CO[C@@]1(NC(=O)C(C(=O)O)c2ccc(O)cc2)C(=O)N2C(C(=O)O)=C(CSc3nnnn3C)CO[C@@H]21 (some centres not stated)
inactive: S. cerevisiae deletion strains, locus YJR075W, strain HOC1, hits give low values 1.02 | S. cerevisiae deletion strains, locus YKL009W, strain mrt4, hits give low values 1 | S. cerevisiae deletion strains, locus YKL068W, hits give low values 1.01 | S. cerevisiae deletion strains, locus YKL085W, strain MDH1 (second series), hits give low values 1.01 | S. cerevisiae deletion strains, locus YKL085W, strain MDH1, hits give low values 1.01 | S. cerevisiae deletion strains, locus YKL160W, strain elf1, hits give low values 0.962 | S. cerevisiae deletion strains, locus YKL190W, strain CNB1, hits give low values 1.02 | S. cerevisiae deletion strains, locus YKR001C, strain vps1, hits give low values 1.02 | S. cerevisiae deletion strains, locus YKR026C, strain gcn3, hits give low values 0.998 | S. cerevisiae deletion strains, locus YKR091W, strain srl3, hits give low values 0.976 | S. cerevisiae deletion strains, locus YLL001W, strain dnm1, hits give low values 0.922 | S. cerevisiae deletion strains, locus YLL026W, hits give low values 0.986 | S. cerevisiae deletion strains, locus YLL041C, strain sdh2, hits give low values 0.988 | S. cerevisiae deletion strains, locus YLR027C, strain aat2, hits give low values 1 | S. cerevisiae deletion strains, locus YLR039C, strain RIC1, hits give low values 1.02 | S. cerevisiae deletion strains, locus YLR058C, strain SHM2, hits give low values 1.01 | S. cerevisiae deletion strains, locus YLR102C, strain apc9, hits give low values 1.02 | S. cerevisiae deletion strains, locus YLR113W, strain HOG1, hits give low values 0.995 | S. cerevisiae deletion strains, locus YLR221C, strain rsa3, hits give low values 0.945 | S. cerevisiae deletion strains, locus YLR258W, strain gsy2, hits give low values 0.984 | S. cerevisiae deletion strains, locus YLR262C, strain YPT6 (second series), hits give low values 0.946 | S. cerevisiae deletion strains, locus YLR262C, strain YPT6, hits give low values 0.999 | S. cerevisiae deletion strains, locus YLR268W, strain sec22, hits give low values 1.04 | S. cerevisiae deletion strains, locus YLR320W, strain mms22, hits give low values 0.967 | S. cerevisiae deletion strains, locus YLR330W, strain CHS5, hits give low values 1.01 | S. cerevisiae deletion strains, locus YLR342W, strain FKS1 (second series), hits give low values 0.996 | S. cerevisiae deletion strains, locus YLR342W, strain FKS1, hits give low values 0.99 | S. cerevisiae deletion strains, locus YLR357W, strain rsc2, hits give low values 0.945 | S. cerevisiae deletion strains, locus YLR370C, strain arc18, hits give low values 0.978 | S. cerevisiae deletion strains, locus YLR371W, strain rom2, hits give low values 1.03 | S. cerevisiae deletion strains, locus YLR384C, strain iki3, hits give low values 0.982 | S. cerevisiae deletion strains, locus YLR418C, strain cdc73, hits give low values 1.02 | S. cerevisiae deletion strains, locus YML016C, strain PPZ1, hits give low values 1 | S. cerevisiae deletion strains, locus YML032C, strain rad52, hits give low values 1.03 | S. cerevisiae deletion strains, locus YML120C, strain ndi1, hits give low values 0.951 | S. cerevisiae deletion strains, locus YML124C, strain tub3, hits give low values 1.01 | S. cerevisiae deletion strains, locus YMR058W, strain fet3, hits give low values 0.975 | S. cerevisiae deletion strains, locus YMR078C, strain ctf18, hits give low values 1.02 | S. cerevisiae deletion strains, locus YMR125W, strain sto1, hits give low values 0.953 | S. cerevisiae deletion strains, locus YMR129W, hits give low values 0.994 | S. cerevisiae deletion strains, locus YMR205C, strain PFK2, hits give low values 0.946 | S. cerevisiae deletion strains, locus YMR223W, strain ubp8, hits give low values 0.985 | S. cerevisiae deletion strains, locus YMR231W, strain pep5, hits give low values 0.991 | S. cerevisiae deletion strains, locus YMR263W, strain SAP30, hits give low values 1.02 | S. cerevisiae deletion strains, locus YMR307W, strain GAS1, hits give low values 0.971 | S. cerevisiae deletion strains, locus YNL067W, strain RPL9B, hits give low values 1.02 | S. cerevisiae deletion strains, locus YNL071W, strain lat1, hits give low values 0.989 | S. cerevisiae deletion strains, locus YNL128W, strain TEP1, hits give low values 1.01 | S. cerevisiae deletion strains, locus YNL153C, strain GIM3, hits give low values 1.01 | S. cerevisiae deletion strains, locus YNL183C, strain NPR1, hits give low values 0.949 | S. cerevisiae deletion strains, locus YNL209W, strain ssb2, hits give low values 0.978 | S. cerevisiae deletion strains, locus YNL233W, strain BNI4, hits give low values 1.01 | S. cerevisiae deletion strains, locus YNL248C, strain rpa49, hits give low values 1 | S. cerevisiae deletion strains, locus YNL250W, strain rad50, hits give low values 1.02 | S. cerevisiae deletion strains, locus YNL271C, strain bni1, hits give low values 1.01 | S. cerevisiae deletion strains, locus YNL298W, strain CLA4, hits give low values 1.02 | S. cerevisiae deletion strains, locus YNL307C, strain MCK1, hits give low values 1.01 | S. cerevisiae deletion strains, locus YNL322C, strain KRE1 (second series), hits give low values 0.971 | S. cerevisiae deletion strains, locus YNL322C, strain KRE1, hits give low values 1.01 | S. cerevisiae deletion strains, locus YNR049C, strain mso1, hits give low values 0.972 | S. cerevisiae deletion strains, locus YNR052C, strain pop2, hits give low values 1.02 | S. cerevisiae deletion strains, locus YOL006C, strain TOP1, hits give low values 1.06 | S. cerevisiae deletion strains, locus YOL012C, strain htz1 0.996 | S. cerevisiae deletion strains, locus YOL147C, strain pex11, hits give low values 1.01 | S. cerevisiae deletion strains, locus YOR001W, strain rrp6, hits give low values 1.01 | S. cerevisiae deletion strains, locus YOR061W, strain CKA2, hits give low values 1 | S. cerevisiae deletion strains, locus YOR069W, strain VPS5, hits give low values 1.01 | S. cerevisiae deletion strains, locus YOR070C, strain gyp1, hits give low values 0.992 | S. cerevisiae deletion strains, locus YOR080W, strain dia2, hits give low values 0.987 | S. cerevisiae deletion strains, locus YOR083W, strain WHI5, hits give low values 0.961 | S. cerevisiae deletion strains, locus YOR106W, strain vam3, hits give low values 0.973 | S. cerevisiae deletion strains, locus YOR136W, strain idh2, hits give low values 1.02 | S. cerevisiae deletion strains, locus YOR144C, strain elg1, hits give low values 1.02 | S. cerevisiae deletion strains, locus YOR184W, strain ser1, hits give low values 1.02 | S. cerevisiae deletion strains, locus YOR231W, strain MKK1, hits give low values 1 | S. cerevisiae deletion strains, locus YOR265W, strain rbl2, hits give low values 0.998 | S. cerevisiae deletion strains, locus YOR270C, strain vph1, hits give low values 0.967 | S. cerevisiae deletion strains, locus YOR290C, strain snf2, hits give low values 0.917 | S. cerevisiae deletion strains, locus YOR316C, strain cot1, hits give low values 1.02 | S. cerevisiae deletion strains, locus YPL051W, strain arl3, hits give low values 0.983 | S. cerevisiae deletion strains, locus YPL055C, strain LGE1, hits give low values 1.02 | S. cerevisiae deletion strains, locus YPL078C, strain atp4, hits give low values 0.97 | S. cerevisiae deletion strains, locus YPL106C, strain sse1, hits give low values 0.94 | S. cerevisiae deletion strains, locus YPL240C, strain hsp82, hits give low values 0.981 | S. cerevisiae deletion strains, locus YPL241C, strain CIN2, hits give low values 1 | S. cerevisiae deletion strains, locus YPL256C, strain CLN2, hits give low values 0.961 | S. cerevisiae deletion strains, locus YPR119W, strain clb2, hits give low values 1.02 | S. cerevisiae deletion strains, locus YPR141C, strain kar3, hits give low values 1.02 | S. cerevisiae deletion strains, locus YPR163C, strain tif3, hits give low values 1.02 | S. cerevisiae deletion strains, locus YPR167C, strain met16, hits give low values 1.02 | S. cerevisiae deletion strains, strain wtn01, hits give low values 1.02 | S. cerevisiae strains, strain wild type, hits give low values 1.01
